Experimental findings from PubChem BioAssay (EPA / NIEHS) are described below.

Values joined by “and” are separate entries in the source; they are usually repeats but may differ in a detail not shown here. Equal entries are not always repeated. Results filed as inconclusive are left out. Where a structure was tested more than once in an assay, its records may differ in their call. Active and inactive are the calls of the source. How the source made its calls, unless noted: active means hit-call score of the fitted dose curve at least 0.9, where 1 is the maximum; inactive means score below 0.9.

The target of experiment [1] is Myc proto-oncogene protein (Homo sapiens) (UniProt P01106). Briefly: ATG_Myc_CIS: Attagene CIS-FACTORIAL HepG2 Assay for human Myelocytomatosis (Myc) Proto-Oncogene Transcription Factor (AID 2282990). The following applies: HepG2, Attagene cis-reporter transcription factor activity; actives raise or lower the signal. The method, boiled down: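 HepG2 cells transiently transfected with multiple cis-promoter-driven reporter transcription units, so endogenous TF activity is read. After 24 h compound exposure, reporter mRNA was quantified by RT-PCR, 6-FAM labelling, HpaI digestion and capillary electrophoresis; bidirectional fit versus DMSO.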

The nature of experiment [2]: ATG_NRF2_ARE_CIS: Attagene CIS-FACTORIAL HepG2 Assay for human Nuclear Factor Erythroid 2 Related Factor 2 (NFR2) response to Antioxidant Response Elements (ARE) (AID 2282992).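 On AC50: reporter mRNA level measured by RT-PCR and capillary electrophoresis fluorescence.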 To be noted: HepG2 Attagene ARE/NRF2 reporter, transcription factor activity; actives raise or lower the signal. The method, boiled down: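 HepG2 cells transiently transfected with multiplexed cis-element reporter constructs, 24 h after chemical dosing; reporter mRNA quantified by RT-PCR, fluorescent primer extension, HpaI digestion and capillary electrophoresis. Bidirectional fit relative to DMSO.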

The nature of experiment [3]: ATG_Oct_MLP_CIS: Attagene CIS-FACTORIAL HepG2 Assay for human Octamer-Binding Transcription Factor (Oct) (AID 2282993). To be noted: HepG2 Attagene cis-factorial Oct reporter, mRNA; actives raise or lower the signal. The method, boiled down: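 Readout is reporter transcript level from RT-PCR with fluorescent primer extension and capillary electrophoresis, fitted in both directions against DMSO. Transfected HepG2 reporter units report endogenous factor activity after 24 h dosing.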

The target in experiment [4] is Cellular tumor antigen p53 (Homo sapiens) (UniProt P04637). Briefly: ATG_p53_CIS: Attagene CIS-FACTORIAL HepG2 Assay for human p53 Transcription Factor (AID 2282994). The following applies: HepG2 p53 cis-element reporter, Attagene mRNA; actives raise or lower the signal. The method, boiled down: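 HepG2 cells transiently transfected with cis-regulated multiple reporter transcription units, dosed 24 h. Reporter mRNA measured by RT-PCR, 6-FAM primer extension, HpaI digestion and capillary electrophoresis; bidirectional fit relative to DMSO.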

A short description of experiment [5]: BSK_3C_TissueFactor: BioMAP Diversity Plus: 3C Assay for Tissue Factor Biomarker Activity (AID 2282997). The following applies: BioMAP 3C HUVEC, tissue factor biomarker readout; actives raise or lower the signal. The method, boiled down: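 Human vascular primary cells (umbilical vein endothelium) received test chemical; Tissue Factor was determined by ELISA at 24 h, and both gain and loss of signal versus DMSO were fitted.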

Experiment [6] is described as follows: BSK_3C_uPAR: BioMAP Diversity Plus: 3C Assay for Urokinase-type plasminogen activator receptor (uPAR) Biomarker Activity (AID 2282998). The following applies: BioMAP 3C HUVEC, uPAR biomarker ELISA; actives raise or lower the signal. The method, boiled down: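 Cell-surface uPAR on HUVEC (3C system) read by ELISA at 24 h post-treatment, with DMSO as baseline and fitting in both directions. Parallel cultures stained with SRB to flag overt cytotoxicity.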

Experiment [7] in a line: BSK_3C_VCAM1: BioMAP Diversity Plus: 3C Assay for Vascular cell adhesion molecule 1 (VCAM1) Biomarker Activity (AID 2282999). The following applies: BioMAP 3C HUVEC, VCAM1 ELISA, cytokine-stimulated; actives raise or lower the signal. The method, boiled down:
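Human umbilical vein endothelial cells were dosed with compound for 24 h, after which cell-surface VCAM-1 was quantified by ELISA. Bidirectional curve fitting used DMSO as negative control and activity baseline.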

Experiment [8] in a line: BSK_4H_Eotaxin3: BioMAP Diversity Plus: 4H Assay for Eotaxin 3 Biomarker Activity (AID 2283000).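 Further: CCL26 protein level quantified by ELISA in parallel with SRB cytotoxicity check.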 To be noted: primary human endothelial cells (HUVEC); actives raise or lower the signal. The method, boiled down:
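Readout is Eotaxin-3 (CCL26) level by ELISA in primary human umbilical vein endothelial cells harvested 24 h after chemical exposure; activity fitted in both directions against DMSO control.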

Experiment [9] deals with human Peroxisome Proliferator-activated Receptor alpha (PPARa), PPARA (gene 5465) (UniProt Q07869). Briefly: ATG_PPARa_TRANS: Attagene TRANS-FACTORIAL HepG2 Assay for human Peroxisome Proliferator-activated Receptor alpha (PPARa) (AID 2283001; active means hit-call score of the fitted dose curve at least 0.9, where 1 is the maximum;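 on AC50: potency for gain of reporter signal over DMSO so agonist or activator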). The method, boiled down: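 HepG2 cells transiently transfected with multiplexed GAL4-UAS reporter units and chimeric NR-Gal4 constructs were dosed for 24 h. Reporter mRNA was measured by RT-PCR with fluorescent labelling and capillary electrophoresis; gain of signal fitted against DMSO.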

Read-out in experiment [10]: Intercellular Adhesion Molecule 1 (ICAM1), ICAM1 (gene 3383)
Briefly: BSK_3C_ICAM1: BioMAP Diversity Plus: 3C Assay for Intercellular Adhesion Molecule 1 (ICAM1) Biomarker Activity (AID 2283003). The following applies: primary human endothelial cells (HUVEC); actives raise or lower the signal. The method, boiled down: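 Human vascular endothelial primary cells, 3C conditions, 24 h treatment. ICAM-1 by ELISA.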

A short description of experiment [11]: BSK_3C_Proliferation: Cell Proliferation Assessment in the BioMAP Diversity Plus: 3C Assay (AID 2283006). To be noted: primary human endothelial cells (HUVEC). The method, boiled down: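 Proliferation of human vascular endothelial primary cells after 48 h dosing, quantified as SRB-stained protein at 560 nm relative to DMSO.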
Experiment [12] has as its target Peroxisome proliferator-activated receptor gamma (Homo sapiens) (UniProt P37231). The experiment is described as follows: ATG_PPARg_TRANS: Attagene TRANS-FACTORIAL HepG2 Assay for human Peroxisome Proliferator-activated Receptor-gamma (PPARg) (AID 2283007; active means hit-call score of the fitted dose curve at least 0.9, where 1 is the maximum). The method, boiled down: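 Transient transfection of HepG2 with GAL4-UAS-driven reporter units; chemical dosing 24 h; total RNA → oligo(dT) RT → PCR with reporter primers → 6-FAM primer extension → HpaI digest 2 h 37 C → capillary electrophoresis. Positive direction vs DMSO.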

Experiment [13] concerns the target human Retinoic Acid Receptor gamma (RARg), RARG (gene 5916) (UniProt P13631). The experiment is described as follows: ATG_RARg_TRANS: Attagene TRANS-FACTORIAL HepG2 Assay for human Retinoic Acid Receptor gamma (RARg) (AID 2283009; active means hit-call score of the fitted dose curve at least 0.9, where 1 is the maximum). The method, boiled down: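 HepG2, RARg-GAL4 TRANS system, 24 h exposure; reporter mRNA by RT-PCR + CE fluorescence; increase over DMSO.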

Experiment [14] has as its target human Retinoic Acid Receptor beta (RARb), RARB (gene 5915) (UniProt P10826). The experiment is described as follows: ATG_RARb_TRANS: Attagene TRANS-FACTORIAL HepG2 Assay for human Retinoic Acid Receptor beta (AID 2283004; active means hit-call score of the fitted dose curve at least 0.9, where 1 is the maximum). The method, boiled down:
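Readout is reporter mRNA induction: RNA reverse-transcribed, PCR-amplified, FAM-labelled, HpaI-cut and resolved by capillary electrophoresis. Transiently transfected HepG2 cells carrying exogenous NR–Gal4 chimeras were dosed for 24 h; activity fitted upward relative to DMSO.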

Experiment [15] has as its target Retinoic acid receptor alpha (Homo sapiens) (UniProt P10276). The experiment is described as follows: ATG_RARa_TRANS: Attagene TRANS-FACTORIAL HepG2 Assay for human Retinoic Acid Receptor alpha (RARa) (AID 2283005; active means hit-call score of the fitted dose curve at least 0.9, where 1 is the maximum). The method, boiled down: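 HepG2 cells transiently transfected with multiple reporter units expressing chimeric RARα-GAL4 fusion, with GAL4-UAS-driven reporters. After 24 h compound exposure, reporter mRNA induction quantified by RT-PCR and capillary electrophoresis with fluorescent labeling; gain-of-signal fitted relative to DMSO control.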

Experiment [16] concerns the target human Peroxisome Proliferator-activated Receptor delta (PPARd), PPARD (gene 5467) (UniProt Q03181). Briefly: ATG_PPARd_TRANS: Attagene TRANS-FACTORIAL HepG2 Assay for human Peroxisome Proliferator-activated Receptor delta (PPARd) (AID 2283002; active means hit-call score of the fitted dose curve at least 0.9, where 1 is the maximum). The method, boiled down:
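HepG2 cells transiently transfected with multiplexed GAL4-UAS reporter units and exogenous chimeric NR-Gal4 proteins; 24 h compound exposure. Reporter mRNA measured by RT-PCR, 6-FAM labelling, HpaI digestion and capillary electrophoresis; gain of signal versus DMSO.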

The target of experiment [17] is Nuclear receptor subfamily 1 group I member 2 (Homo sapiens) (UniProt O75469). Briefly: ATG_PXR_TRANS: Attagene TRANS-FACTORIAL HepG2 Assay for human Pregnane X Receptor (PXR) (AID 2283008; active means hit-call score of the fitted dose curve at least 0.9, where 1 is the maximum). The method, boiled down:
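HepG2 cells transiently transfected with GAL4-UAS reporter units and PXR-Gal4 chimera, exposed 24 h. Reporter mRNA quantified by RT-PCR, fluorescent labelling, HpaI digestion and capillary electrophoresis; gain of signal vs DMSO.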

In experiment [18] the target is human RAR-related Orphan Receptor beta (RORb), RORB (gene 6096) (UniProt Q92753). The experiment is described as follows: ATG_RORb_TRANS: Attagene TRANS-FACTORIAL HepG2 Assay for human RAR-related Orphan Receptor beta (RORb) (AID 2283010; active means hit-call score of the fitted dose curve at least 0.9, where 1 is the maximum). The method, boiled down: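 In this TRANS-format test, human HepG2 cells express chimeric NR-Gal4 fusion proteins driving GAL4-UAS reporters. After 24 h dosing, reporter transcripts are measured by fluorescent RT-PCR/capillary electrophoresis, with DMSO as negative control.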

Experiment [19] addresses human RAR-related Orphan Receptor gamma (RORg), RORC (gene 6097) (UniProt P51449). Briefly: ATG_RORg_TRANS: Attagene TRANS-FACTORIAL HepG2 Assay for human RAR-related Orphan Receptor gamma (RORg) (AID 2283011; active means hit-call score of the fitted dose curve at least 0.9, where 1 is the maximum). The method, boiled down: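 Transient MRTU transfection of HepG2 (TRANS format, exogenous NR-Gal4 chimera). 24 h dosing. Total RNA → oligo(dT) RT → PCR → 6-FAM labelling → HpaI cut → CE. Gain vs DMSO.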

Experiment [20] in a line: ATG_NF_kB_CIS: Attagene CIS-FACTORIAL HepG2 Assay for human Nuclear Factor Kappa B (NF-kB) (AID 2282991). To be noted: HepG2 Attagene cis-factorial NF-kB reporter mRNA; actives raise or lower the signal. The method, boiled down:
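Transient MRTU transfection of human HepG2 liver cells → 24 h chemical exposure → total RNA, oligo(dT) RT → PCR, 6-FAM primer extension, HpaI digest 2 h 37 C → CE fragment analysis. Bidirectional fitting, DMSO negative control.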

Chain of Nuclear receptor subfamily 1 group I member 2 (Homo sapiens) (O75469 whole entry, looked up, the tested form may be a part): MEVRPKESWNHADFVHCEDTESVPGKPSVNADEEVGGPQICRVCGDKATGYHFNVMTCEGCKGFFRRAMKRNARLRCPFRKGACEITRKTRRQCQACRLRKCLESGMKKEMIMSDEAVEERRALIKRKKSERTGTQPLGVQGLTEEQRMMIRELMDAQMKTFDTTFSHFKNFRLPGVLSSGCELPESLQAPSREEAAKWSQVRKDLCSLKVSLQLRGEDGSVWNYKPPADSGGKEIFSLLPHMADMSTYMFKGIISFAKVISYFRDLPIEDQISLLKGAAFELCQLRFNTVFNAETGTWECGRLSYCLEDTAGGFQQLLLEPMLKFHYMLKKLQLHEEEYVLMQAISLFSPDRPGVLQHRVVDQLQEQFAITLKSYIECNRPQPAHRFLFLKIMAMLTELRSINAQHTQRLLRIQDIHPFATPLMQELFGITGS
Chain of human Retinoic Acid Receptor gamma (RARg), RARG (gene 5916) (P13631 whole entry, looked up, the tested form may be a part): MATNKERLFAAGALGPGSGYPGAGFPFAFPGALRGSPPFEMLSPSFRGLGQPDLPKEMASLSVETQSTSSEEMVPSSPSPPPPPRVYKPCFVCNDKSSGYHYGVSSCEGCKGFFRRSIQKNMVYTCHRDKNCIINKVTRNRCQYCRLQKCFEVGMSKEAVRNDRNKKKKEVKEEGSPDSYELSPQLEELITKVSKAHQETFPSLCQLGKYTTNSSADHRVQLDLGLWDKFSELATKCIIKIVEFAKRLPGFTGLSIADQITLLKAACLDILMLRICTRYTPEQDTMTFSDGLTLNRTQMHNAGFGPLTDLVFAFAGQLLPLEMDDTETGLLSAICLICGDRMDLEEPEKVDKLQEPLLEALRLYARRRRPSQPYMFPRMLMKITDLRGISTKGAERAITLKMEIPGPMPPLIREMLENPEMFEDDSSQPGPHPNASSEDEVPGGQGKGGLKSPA
Chain of human RAR-related Orphan Receptor gamma (RORg), RORC (gene 6097) (P51449 whole entry, looked up, the tested form may be a part): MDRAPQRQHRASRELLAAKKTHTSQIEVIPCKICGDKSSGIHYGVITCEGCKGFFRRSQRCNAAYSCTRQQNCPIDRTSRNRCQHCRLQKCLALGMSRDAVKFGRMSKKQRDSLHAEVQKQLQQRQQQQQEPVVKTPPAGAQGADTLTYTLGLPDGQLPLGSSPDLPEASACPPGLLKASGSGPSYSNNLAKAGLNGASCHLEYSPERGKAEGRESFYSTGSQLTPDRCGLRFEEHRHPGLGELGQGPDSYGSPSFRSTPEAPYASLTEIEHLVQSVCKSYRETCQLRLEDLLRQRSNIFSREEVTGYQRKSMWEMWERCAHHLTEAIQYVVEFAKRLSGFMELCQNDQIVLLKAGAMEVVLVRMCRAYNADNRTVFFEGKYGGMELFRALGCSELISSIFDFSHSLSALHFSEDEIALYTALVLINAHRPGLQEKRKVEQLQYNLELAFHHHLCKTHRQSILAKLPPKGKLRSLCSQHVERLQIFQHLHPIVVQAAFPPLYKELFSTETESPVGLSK
Chain of human Retinoic Acid Receptor beta (RARb), RARB (gene 5915) (P10826 whole entry, looked up, the tested form may be a part): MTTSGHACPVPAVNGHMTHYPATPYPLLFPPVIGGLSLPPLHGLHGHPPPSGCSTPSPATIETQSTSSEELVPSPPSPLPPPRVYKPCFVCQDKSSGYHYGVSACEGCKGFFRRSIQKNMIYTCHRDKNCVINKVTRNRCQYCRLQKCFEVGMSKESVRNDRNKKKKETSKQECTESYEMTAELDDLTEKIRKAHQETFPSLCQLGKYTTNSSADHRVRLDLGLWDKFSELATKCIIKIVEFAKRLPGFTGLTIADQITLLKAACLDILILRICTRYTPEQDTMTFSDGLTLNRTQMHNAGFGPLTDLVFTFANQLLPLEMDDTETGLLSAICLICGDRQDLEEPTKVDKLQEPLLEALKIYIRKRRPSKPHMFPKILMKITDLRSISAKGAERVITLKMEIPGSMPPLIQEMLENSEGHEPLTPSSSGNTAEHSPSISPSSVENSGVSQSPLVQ
Chain of human Peroxisome Proliferator-activated Receptor alpha (PPARa), PPARA (gene 5465) (Q07869 whole entry, looked up, the tested form may be a part): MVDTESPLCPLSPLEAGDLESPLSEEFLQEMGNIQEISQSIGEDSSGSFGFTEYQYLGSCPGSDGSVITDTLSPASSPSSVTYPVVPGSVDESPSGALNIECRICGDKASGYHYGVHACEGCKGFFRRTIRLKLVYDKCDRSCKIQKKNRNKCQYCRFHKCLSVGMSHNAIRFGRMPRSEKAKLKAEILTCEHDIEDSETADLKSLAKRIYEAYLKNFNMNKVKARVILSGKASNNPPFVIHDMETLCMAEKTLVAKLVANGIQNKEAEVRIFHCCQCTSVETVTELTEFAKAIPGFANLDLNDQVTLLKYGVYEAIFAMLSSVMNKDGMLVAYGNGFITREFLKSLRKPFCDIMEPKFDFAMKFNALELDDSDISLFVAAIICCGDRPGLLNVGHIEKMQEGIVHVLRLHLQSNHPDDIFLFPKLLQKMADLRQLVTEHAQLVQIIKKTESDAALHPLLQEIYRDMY
Chain of Cellular tumor antigen p53 (Homo sapiens) (P04637 whole entry, looked up): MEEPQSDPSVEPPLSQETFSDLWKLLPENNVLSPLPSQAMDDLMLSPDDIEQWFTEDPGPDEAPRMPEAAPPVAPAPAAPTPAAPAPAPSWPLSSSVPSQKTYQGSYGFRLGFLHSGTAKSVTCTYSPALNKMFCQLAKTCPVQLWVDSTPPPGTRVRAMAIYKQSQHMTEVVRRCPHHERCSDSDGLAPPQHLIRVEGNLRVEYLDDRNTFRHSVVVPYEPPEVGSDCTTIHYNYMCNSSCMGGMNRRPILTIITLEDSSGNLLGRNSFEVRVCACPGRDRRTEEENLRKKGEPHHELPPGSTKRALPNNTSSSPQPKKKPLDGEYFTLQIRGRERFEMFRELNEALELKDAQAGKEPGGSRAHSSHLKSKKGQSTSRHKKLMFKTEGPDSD
Chain of Retinoic acid receptor alpha (Homo sapiens) (P10276 whole entry, looked up, the tested form may be a part): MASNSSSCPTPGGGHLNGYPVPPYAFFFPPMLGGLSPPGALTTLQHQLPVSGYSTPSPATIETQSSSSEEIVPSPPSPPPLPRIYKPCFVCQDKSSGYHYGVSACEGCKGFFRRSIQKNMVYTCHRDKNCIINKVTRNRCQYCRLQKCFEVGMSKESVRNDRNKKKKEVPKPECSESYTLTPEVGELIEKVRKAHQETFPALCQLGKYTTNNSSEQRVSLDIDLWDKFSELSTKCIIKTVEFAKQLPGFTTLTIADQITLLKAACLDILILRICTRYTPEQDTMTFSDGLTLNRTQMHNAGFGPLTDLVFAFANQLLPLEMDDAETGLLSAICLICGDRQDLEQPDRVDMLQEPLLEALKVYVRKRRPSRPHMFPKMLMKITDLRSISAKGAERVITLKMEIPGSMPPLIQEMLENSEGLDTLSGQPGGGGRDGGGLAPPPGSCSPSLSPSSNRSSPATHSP
Chain of human Peroxisome Proliferator-activated Receptor delta (PPARd), PPARD (gene 5467) (Q03181 whole entry, looked up, the tested form may be a part): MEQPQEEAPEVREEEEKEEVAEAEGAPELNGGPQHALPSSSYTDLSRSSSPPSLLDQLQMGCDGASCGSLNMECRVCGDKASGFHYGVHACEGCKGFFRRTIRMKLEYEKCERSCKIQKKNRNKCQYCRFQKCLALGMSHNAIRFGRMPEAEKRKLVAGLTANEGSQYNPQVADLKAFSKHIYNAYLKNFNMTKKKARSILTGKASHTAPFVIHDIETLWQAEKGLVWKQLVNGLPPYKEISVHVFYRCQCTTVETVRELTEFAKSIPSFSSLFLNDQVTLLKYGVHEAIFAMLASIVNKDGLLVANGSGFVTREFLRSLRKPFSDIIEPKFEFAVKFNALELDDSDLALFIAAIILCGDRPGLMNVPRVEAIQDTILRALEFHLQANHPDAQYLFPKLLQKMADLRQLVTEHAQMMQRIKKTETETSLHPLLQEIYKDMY
Chain of Peroxisome proliferator-activated receptor gamma (Homo sapiens) (P37231 whole entry, looked up, the tested form may be a part): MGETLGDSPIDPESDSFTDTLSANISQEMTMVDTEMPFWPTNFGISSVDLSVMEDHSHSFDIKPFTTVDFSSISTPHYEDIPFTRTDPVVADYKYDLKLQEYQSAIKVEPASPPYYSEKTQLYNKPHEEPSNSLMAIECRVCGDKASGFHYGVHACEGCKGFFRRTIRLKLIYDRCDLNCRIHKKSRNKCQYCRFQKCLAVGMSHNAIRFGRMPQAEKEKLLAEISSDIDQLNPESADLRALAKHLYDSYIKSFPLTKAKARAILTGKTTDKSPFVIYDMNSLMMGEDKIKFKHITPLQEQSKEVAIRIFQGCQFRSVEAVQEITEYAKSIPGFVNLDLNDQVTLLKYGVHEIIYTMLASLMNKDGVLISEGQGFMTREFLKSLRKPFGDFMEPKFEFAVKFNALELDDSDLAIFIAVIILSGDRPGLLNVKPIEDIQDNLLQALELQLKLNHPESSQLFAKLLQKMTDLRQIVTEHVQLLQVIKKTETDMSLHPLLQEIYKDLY
Chain of Myc proto-oncogene protein (Homo sapiens) (P01106 whole entry, looked up): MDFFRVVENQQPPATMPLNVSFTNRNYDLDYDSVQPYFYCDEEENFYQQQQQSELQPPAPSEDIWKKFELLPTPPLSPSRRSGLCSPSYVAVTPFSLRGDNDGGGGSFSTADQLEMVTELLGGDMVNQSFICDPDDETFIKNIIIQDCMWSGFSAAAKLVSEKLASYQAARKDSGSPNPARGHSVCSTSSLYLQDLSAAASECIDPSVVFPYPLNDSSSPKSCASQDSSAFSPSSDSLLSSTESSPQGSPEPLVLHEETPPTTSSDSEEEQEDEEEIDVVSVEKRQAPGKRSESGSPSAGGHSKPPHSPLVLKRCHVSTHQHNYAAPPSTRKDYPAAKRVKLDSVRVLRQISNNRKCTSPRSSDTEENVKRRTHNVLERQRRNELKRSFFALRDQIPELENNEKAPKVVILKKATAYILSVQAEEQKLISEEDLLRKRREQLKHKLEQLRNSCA

Consider `CSC(=O)c1cccc2nnsc12`, for which the outcome in experiment [1], in experiment [2], in [3], in experiment [4], in [5] and in experiment [6] was inactive. Besides, the outcome in [7], in [8], in [9], in [10], in experiment [11] and in [12] was inactive. In addition, in experiment [13], the compound was classed as inactive.

For `CCCOC(=O)NCCCN(C)C`, the outcome in experiment [1], in [2], in experiment [3], in experiment [4], in experiment [5] and in [6] was inactive. Moreover, the outcome in [7], in experiment [8], in experiment [9], in [10], in [14] and in experiment [15] was inactive. Besides, the outcome in [11] and in experiment [12] was inactive.

Turning to `CN(C)C(=O)Nc1ccc(Cl)c(Cl)c1`, the result in experiment [1], in [4], in [7], in [8], in experiment [9] and in [16] was inactive. Besides, the outcome in experiment [10], in [14], in experiment [15], in experiment [11], in experiment [12] and in [17] was inactive. The call in experiment [13], in experiment [18] and in [19] was inactive. Also, the AC50 was 23.6 µM (active) and 13.1 µM (active) in experiment [2]; 146 µM (active) and 30.3 µM (active) in [3]; 15 µM (active) in [9]; 6.84 µM (active) in experiment [17].

Regarding `COC(=O)c1ccccc1C(=O)O`, the compound was classed as inactive in experiment [1], in experiment [20], in [2], in [3], in experiment [4] and in experiment [7]. Besides, the outcome in experiment [8], in [10], in [11], in experiment [12], in experiment [17] and in experiment [13] was inactive.

On to `COc1c(Cl)ccc(Cl)c1C(=O)O`, for which the result in experiment [1], in experiment [2], in experiment [3], in experiment [5], in [7] and in experiment [8] was inactive. In addition, the call in experiment [9], in experiment [16], in experiment [10], in [14], in [15] and in [11] was inactive. In addition, the call in [12], in experiment [17] and in experiment [13] was inactive.

Consider `COC(=O)CSc1cc(N=c2sc(=O)n3n2CCCC3)c(F)cc1Cl`, for which the call in [1], in experiment [3], in [4], in experiment [7], in [8] and in [9] was inactive. Besides, the outcome in experiment [10], in experiment [11] and in [17] was inactive. Moreover, the AC50 was 27.2 µM (active) in experiment [2] and 27.4 µM (active) in [12].

Consider `CCN(CC)C(=O)c1cccc(C)c1`, for which the result in experiment [1], in [2], in experiment [3], in [7], in experiment [8] and in experiment [9] was inactive. Also, the result in experiment [16], in experiment [10], in experiment [14], in experiment [15], in experiment [11] and in experiment [12] was inactive. In addition, the compound was called inactive in experiment [17], in experiment [13] and in [19].

Turning to `C#CCOC(=O)[C@@H](C)Oc1ccc(Oc2ncc(Cl)cc2F)cc1`, the compound was called inactive in experiment [1], in [2], in experiment [3], in experiment [4], in experiment [6] and in [7]. Moreover, the result in experiment [8], in [9], in experiment [16], in experiment [10], in experiment [11] and in experiment [12] was inactive. Moreover, the compound was called inactive in [13], in [18] and in [19].
